# Data taken from publication PMC7862700, “An all-to-all approach to the identification of sequence-specific readers for epigenetic DNA modifications on cytosine”.
# What was measured:
# Assay in all cases: DAPPL (digital affinity profiling via proximity ligation, sequencing); 10 mM Tris-HCl pH 7.5, 50 mM NaCl, 1 mM DTT, 4% glycerol, room temperature, 30 min; GST-TFs on glutathione beads, 16-mer random dsDNA library, 0.1% formaldehyde crosslink after washing; high values mean tight binding
# [1] = molecular target: T1, FEV (Homo sapiens, UniProt Q99581 1-238); details: protein: recombinant; tags: N-terminal GST; dsDNA, one strand shown
# T1 sequence: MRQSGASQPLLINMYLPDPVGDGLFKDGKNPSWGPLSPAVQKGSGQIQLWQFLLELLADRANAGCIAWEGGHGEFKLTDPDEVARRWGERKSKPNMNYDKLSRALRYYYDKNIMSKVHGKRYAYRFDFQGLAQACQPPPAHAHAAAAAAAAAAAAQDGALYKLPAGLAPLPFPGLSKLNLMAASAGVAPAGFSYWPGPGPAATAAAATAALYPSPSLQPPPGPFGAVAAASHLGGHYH
# How it was run: (§1)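 Binding signal is given per hexamer as its read frequency for a factor divided by its frequency in the tag-only sample. GST-fused human transcription factors were expressed in yeast, captured on glutathione beads, barcoded with DNA and pooled with that sample, then incubated with 200 nmole of a 16-mer random double-stranded DNA library in Tris/NaCl/DTT/glycerol buffer for 30 min at room temperature. The pools were then washed, crosslinked, proximity-ligated, amplified by PCR and sequenced on an Illumina NextSeq500.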
# [2] = molecular target: ETV5 (Homo sapiens, UniProt P41161 1-510); details: protein: recombinant; tags: N-terminal GST; dsDNA, one strand shown
# ETV5, sequence (P41161 whole entry): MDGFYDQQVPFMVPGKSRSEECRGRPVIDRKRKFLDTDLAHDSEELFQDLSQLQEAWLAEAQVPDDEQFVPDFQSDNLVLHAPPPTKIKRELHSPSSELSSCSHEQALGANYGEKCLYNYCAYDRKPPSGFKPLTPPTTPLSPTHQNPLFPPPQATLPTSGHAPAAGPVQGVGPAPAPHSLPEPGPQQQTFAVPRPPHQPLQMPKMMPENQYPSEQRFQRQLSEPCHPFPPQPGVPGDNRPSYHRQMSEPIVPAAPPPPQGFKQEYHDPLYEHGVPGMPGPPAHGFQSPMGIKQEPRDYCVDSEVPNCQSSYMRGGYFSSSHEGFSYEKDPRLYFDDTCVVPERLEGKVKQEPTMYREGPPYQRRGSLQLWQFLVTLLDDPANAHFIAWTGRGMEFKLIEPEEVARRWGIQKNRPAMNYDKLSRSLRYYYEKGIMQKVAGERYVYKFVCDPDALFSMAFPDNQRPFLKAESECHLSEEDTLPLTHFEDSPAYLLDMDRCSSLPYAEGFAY
# How it was run: as §1
# [3] = molecular target: HSF1 (Homo sapiens, UniProt Q00613 1-529); details: protein: recombinant; tags: N-terminal GST; chain copies: 3; dsDNA, one strand shown
# HSF1, sequence (Q00613 whole entry): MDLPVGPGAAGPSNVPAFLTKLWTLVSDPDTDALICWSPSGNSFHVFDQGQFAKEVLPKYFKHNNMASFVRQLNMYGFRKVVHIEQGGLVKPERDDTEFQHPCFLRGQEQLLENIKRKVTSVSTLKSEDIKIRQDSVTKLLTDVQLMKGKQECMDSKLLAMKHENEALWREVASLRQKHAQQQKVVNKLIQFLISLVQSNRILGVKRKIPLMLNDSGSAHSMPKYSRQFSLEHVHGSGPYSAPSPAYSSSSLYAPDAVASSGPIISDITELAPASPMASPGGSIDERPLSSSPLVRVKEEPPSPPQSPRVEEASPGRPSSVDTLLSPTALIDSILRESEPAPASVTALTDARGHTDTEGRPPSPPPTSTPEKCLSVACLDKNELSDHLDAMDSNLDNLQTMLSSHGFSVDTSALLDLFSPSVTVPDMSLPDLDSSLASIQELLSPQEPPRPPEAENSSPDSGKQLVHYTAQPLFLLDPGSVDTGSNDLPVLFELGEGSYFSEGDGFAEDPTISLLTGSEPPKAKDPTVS
# How it was run: as §1
# [4] = molecular target: T2, SPIC (Homo sapiens, UniProt Q8N5J4 1-248); details: protein: recombinant; tags: N-terminal GST; dsDNA, one strand shown
# T2 sequence: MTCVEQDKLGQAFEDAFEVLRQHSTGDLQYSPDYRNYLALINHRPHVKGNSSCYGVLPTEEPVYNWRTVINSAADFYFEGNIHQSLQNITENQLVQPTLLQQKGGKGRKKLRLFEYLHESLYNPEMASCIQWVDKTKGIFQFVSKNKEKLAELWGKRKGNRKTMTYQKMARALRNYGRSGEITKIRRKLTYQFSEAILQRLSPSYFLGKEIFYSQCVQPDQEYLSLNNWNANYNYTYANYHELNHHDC
# How it was run: as §1
# [5] = molecular target: ELF4 (Homo sapiens, UniProt Q99607 1-663); details: protein: recombinant; tags: N-terminal GST; dsDNA, one strand shown
# ELF4, sequence (Q99607 whole entry): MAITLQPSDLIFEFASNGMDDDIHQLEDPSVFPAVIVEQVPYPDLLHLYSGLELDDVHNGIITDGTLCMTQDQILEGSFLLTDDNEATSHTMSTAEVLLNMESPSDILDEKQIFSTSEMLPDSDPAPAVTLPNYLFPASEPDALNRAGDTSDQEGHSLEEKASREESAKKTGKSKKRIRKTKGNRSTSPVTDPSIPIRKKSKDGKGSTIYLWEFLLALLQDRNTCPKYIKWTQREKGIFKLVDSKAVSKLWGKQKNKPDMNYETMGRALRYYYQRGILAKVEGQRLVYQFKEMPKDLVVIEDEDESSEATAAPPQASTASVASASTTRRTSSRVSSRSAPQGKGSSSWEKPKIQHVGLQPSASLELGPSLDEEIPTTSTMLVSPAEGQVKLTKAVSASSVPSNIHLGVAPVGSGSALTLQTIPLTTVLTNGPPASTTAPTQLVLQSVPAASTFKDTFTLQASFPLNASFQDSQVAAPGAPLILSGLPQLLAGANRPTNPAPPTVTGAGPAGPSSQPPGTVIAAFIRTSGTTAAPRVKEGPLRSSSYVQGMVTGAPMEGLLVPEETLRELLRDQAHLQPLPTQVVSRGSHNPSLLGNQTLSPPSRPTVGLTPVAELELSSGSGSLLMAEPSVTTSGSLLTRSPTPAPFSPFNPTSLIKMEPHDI
# How it was run: as §1
# [6] = molecular target: T3, ELK4 (Homo sapiens, UniProt P28324-2 1-405); details: protein: recombinant; tags: N-terminal GST; dsDNA, one strand shown
# T3 sequence: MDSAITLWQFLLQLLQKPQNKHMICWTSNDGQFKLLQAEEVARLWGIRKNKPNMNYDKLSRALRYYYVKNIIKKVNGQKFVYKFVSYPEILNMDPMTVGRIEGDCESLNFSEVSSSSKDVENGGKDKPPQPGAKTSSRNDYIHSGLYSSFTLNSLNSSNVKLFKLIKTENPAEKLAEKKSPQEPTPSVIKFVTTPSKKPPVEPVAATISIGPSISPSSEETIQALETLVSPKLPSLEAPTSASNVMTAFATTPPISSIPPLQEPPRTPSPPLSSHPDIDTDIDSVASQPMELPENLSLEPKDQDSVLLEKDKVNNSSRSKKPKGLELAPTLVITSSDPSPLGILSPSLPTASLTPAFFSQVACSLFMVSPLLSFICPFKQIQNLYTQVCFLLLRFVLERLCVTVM
# How it was run: as §1
# [7] = molecular target: T4, ETV2 (Homo sapiens, UniProt O00321 1-342); details: protein: recombinant; tags: N-terminal GST; dsDNA, one strand shown
# T4 sequence: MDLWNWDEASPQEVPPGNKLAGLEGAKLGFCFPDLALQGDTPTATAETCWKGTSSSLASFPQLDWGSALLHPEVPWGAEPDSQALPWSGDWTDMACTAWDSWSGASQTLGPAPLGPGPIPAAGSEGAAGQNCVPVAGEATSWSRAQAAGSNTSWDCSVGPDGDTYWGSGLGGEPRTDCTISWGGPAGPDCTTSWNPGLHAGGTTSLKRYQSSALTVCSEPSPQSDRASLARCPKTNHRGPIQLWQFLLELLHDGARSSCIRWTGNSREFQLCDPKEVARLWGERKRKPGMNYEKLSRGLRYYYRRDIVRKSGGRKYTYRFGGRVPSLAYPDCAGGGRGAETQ
# How it was run: as §1
# [8] = molecular target: T5, ELF3 (Homo sapiens, UniProt P78545 1-371); details: protein: recombinant; tags: N-terminal GST; dsDNA, one strand shown
# T5 sequence: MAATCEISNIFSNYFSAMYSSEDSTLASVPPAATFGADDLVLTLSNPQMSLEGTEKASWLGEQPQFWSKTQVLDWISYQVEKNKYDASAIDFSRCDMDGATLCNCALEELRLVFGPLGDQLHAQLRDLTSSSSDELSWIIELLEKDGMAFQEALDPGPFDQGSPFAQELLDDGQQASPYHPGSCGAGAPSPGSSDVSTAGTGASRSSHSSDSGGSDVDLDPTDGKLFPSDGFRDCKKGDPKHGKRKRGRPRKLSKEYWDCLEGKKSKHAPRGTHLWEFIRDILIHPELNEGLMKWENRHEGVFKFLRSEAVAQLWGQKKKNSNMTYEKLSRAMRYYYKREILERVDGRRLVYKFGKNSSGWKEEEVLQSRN
# How it was run: as §1
# [9] = molecular target: CRX (Homo sapiens, UniProt O43186 1-299); details: protein: recombinant; tags: N-terminal GST; dsDNA, one strand shown
# CRX, sequence (O43186 whole entry): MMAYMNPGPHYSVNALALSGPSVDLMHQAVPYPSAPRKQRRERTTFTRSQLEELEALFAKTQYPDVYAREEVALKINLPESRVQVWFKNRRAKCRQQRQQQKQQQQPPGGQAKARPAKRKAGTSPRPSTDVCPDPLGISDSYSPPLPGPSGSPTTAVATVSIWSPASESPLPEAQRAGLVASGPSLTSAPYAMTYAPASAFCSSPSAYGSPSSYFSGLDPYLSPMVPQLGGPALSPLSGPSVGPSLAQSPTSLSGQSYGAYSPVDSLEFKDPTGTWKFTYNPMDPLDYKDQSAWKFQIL
# How it was run: as §1
# [10] = molecular target: ETV1 (Homo sapiens, UniProt P50549 1-477); details: protein: recombinant; tags: N-terminal GST; dsDNA, one strand shown
# ETV1, sequence (P50549 whole entry): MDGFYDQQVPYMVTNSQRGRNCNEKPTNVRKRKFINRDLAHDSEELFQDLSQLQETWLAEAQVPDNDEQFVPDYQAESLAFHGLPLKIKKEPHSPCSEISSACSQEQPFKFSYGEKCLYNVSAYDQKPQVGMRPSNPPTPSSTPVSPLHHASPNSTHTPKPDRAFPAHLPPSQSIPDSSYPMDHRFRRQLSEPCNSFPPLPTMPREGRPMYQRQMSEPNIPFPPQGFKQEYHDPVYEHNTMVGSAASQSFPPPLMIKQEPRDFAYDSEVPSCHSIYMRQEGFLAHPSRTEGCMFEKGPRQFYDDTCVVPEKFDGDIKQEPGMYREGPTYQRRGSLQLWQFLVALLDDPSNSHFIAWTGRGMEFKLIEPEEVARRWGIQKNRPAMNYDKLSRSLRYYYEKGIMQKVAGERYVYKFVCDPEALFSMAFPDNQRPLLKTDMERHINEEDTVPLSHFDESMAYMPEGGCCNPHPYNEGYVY
# How it was run: as §1
# [11] = molecular target: T6, ERF (Homo sapiens, UniProt P50548 1-548); details: protein: recombinant; tags: N-terminal GST; dsDNA, one strand shown
# T6 sequence: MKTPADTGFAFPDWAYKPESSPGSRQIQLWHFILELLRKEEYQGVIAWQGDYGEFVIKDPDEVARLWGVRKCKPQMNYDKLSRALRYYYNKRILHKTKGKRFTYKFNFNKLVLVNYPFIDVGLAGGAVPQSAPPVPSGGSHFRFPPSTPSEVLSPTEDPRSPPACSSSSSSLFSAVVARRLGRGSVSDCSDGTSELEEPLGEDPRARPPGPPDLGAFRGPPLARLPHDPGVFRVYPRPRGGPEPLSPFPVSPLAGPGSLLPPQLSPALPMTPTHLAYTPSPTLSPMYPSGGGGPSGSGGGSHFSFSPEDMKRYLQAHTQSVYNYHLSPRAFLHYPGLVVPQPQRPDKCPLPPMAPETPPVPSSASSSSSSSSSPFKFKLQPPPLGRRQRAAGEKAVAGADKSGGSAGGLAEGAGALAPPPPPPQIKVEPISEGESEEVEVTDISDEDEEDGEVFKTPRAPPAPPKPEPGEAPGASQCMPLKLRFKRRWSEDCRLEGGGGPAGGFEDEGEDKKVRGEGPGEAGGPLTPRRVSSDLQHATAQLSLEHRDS
# How it was run: as §1
# [12] = molecular target: T7, ETV3L (Homo sapiens, UniProt Q6ZN32 1-361); details: protein: recombinant; tags: N-terminal GST; dsDNA, one strand shown
# T7 sequence: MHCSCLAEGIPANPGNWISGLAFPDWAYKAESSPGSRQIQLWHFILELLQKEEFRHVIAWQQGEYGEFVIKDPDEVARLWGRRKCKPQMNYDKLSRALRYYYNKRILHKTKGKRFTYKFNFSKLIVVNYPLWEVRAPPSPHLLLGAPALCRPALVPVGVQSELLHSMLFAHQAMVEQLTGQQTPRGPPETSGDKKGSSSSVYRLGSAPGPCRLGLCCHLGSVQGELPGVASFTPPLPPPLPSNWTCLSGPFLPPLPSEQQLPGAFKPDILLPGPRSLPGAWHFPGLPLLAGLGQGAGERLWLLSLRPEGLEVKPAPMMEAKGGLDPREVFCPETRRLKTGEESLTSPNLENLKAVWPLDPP
# How it was run: as §1
# [13] = molecular target: T8, ETS2 (Homo sapiens, UniProt P15036 1-469); details: protein: recombinant; tags: N-terminal GST; dsDNA, one strand shown
# T8 sequence: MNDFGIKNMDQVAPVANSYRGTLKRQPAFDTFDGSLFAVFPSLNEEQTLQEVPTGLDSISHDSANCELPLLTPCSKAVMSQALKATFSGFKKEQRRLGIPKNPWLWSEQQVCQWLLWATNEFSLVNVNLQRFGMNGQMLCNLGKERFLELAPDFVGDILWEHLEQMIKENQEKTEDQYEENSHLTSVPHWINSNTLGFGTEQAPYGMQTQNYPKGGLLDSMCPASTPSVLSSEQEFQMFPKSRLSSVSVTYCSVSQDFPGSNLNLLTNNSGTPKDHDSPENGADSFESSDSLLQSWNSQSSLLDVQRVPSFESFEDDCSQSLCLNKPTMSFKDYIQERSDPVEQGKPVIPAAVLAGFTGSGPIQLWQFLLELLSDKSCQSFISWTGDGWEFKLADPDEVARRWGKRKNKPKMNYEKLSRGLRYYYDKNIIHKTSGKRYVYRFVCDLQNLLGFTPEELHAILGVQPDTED
# How it was run: as §1
# [14] = molecular target: T9, SPDEF (Homo sapiens, UniProt O95238 1-335); details: protein: recombinant; tags: N-terminal GST; dsDNA, one strand shown
# T9 sequence: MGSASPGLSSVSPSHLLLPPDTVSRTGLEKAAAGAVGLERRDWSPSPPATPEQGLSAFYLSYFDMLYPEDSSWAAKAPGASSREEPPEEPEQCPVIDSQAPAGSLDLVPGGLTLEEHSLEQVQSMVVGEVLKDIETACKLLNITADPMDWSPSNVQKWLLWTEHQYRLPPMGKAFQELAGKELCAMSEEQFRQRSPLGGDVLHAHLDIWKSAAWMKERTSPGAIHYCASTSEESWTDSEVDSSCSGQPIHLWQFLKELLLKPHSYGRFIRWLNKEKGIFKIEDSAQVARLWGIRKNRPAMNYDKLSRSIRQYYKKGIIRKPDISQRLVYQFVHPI
# How it was run: as §1
# [15] = molecular target: T10, ETV7 (Homo sapiens, UniProt Q9Y603 1-341); details: protein: recombinant; tags: N-terminal GST; dsDNA, one strand shown
# T10 sequence: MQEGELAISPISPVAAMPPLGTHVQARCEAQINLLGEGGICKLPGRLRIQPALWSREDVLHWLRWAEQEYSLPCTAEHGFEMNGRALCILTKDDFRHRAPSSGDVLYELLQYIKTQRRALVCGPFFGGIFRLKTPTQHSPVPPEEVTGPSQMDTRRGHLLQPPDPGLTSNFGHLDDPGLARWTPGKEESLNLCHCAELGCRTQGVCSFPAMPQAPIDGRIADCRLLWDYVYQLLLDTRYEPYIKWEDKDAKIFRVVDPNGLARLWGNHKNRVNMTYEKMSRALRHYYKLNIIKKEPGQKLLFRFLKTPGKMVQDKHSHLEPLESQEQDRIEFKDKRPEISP
# How it was run: as §1
# [16] = molecular target: T11, ELF5 (Homo sapiens, UniProt Q9UKW6-2 1-255); details: protein: recombinant; tags: N-terminal GST; dsDNA, one strand shown
# T11 sequence: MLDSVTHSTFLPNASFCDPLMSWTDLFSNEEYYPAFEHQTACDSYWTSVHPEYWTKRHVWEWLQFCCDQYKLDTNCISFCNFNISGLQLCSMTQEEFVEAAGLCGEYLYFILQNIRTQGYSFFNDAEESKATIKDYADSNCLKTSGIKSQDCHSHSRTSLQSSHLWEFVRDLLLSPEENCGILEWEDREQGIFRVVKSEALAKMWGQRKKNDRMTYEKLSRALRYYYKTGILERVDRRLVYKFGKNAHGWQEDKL
# How it was run: as §1
# [17] = molecular target: T12, ETV3 (Homo sapiens, UniProt P41162-2 1-143); details: protein: recombinant; tags: N-terminal GST; dsDNA, one strand shown
# T12 sequence: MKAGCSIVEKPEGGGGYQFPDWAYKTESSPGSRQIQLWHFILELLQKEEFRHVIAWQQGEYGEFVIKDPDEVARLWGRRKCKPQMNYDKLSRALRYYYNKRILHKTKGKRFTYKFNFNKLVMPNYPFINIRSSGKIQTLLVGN
# How it was run: as §1
# [18] = molecular target: ETV6 (Homo sapiens, UniProt P41212 1-452); details: protein: recombinant; tags: N-terminal GST; dsDNA, one strand shown
# ETV6, sequence (P41212 whole entry): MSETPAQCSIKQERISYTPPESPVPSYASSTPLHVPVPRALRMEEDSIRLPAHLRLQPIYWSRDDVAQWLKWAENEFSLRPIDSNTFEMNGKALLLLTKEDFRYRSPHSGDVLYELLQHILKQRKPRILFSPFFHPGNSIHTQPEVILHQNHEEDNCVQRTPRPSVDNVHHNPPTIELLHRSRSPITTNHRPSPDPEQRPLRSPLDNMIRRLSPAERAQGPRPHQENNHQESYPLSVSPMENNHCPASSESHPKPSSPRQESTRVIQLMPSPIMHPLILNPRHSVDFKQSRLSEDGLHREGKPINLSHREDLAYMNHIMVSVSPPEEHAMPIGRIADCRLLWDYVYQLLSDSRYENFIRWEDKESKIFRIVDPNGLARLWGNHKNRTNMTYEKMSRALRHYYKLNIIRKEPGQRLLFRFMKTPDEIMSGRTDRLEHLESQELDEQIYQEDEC
# How it was run: as §1
sequence,measurement,setting,value
AAGTCT,binding signal,[1],"1.07 fold enrichment (6-mer frequency, TF over GST control)"
same,binding signal,[2],"1.12 fold enrichment (6-mer frequency, TF over GST control)"
same,binding signal,[3],"1.25 fold enrichment (6-mer frequency, TF over GST control)"
same,binding signal,[4],"1.04 fold enrichment (6-mer frequency, TF over GST control)"
same,binding signal,[5],"1.06 fold enrichment (6-mer frequency, TF over GST control)"
same,binding signal,[6],"1.13 fold enrichment (6-mer frequency, TF over GST control)"
same,binding signal,[7],"1.06 fold enrichment (6-mer frequency, TF over GST control)"
same,binding signal,[8],"1.13 fold enrichment (6-mer frequency, TF over GST control)"
same,binding signal,[9],"1.28 fold enrichment (6-mer frequency, TF over GST control)"
same,binding signal,[10],"1.09 fold enrichment (6-mer frequency, TF over GST control)"
same,binding signal,[11],"1.25 fold enrichment (6-mer frequency, TF over GST control)"
same,binding signal,[12],"1.14 fold enrichment (6-mer frequency, TF over GST control)"
same,binding signal,[13],"1.21 fold enrichment (6-mer frequency, TF over GST control)"
same,binding signal,[14],"1.13 fold enrichment (6-mer frequency, TF over GST control)"
same,binding signal,[15],"1.15 fold enrichment (6-mer frequency, TF over GST control)"
same,binding signal,[16],"1.23 fold enrichment (6-mer frequency, TF over GST control)"
same,binding signal,[17],"1.21 fold enrichment (6-mer frequency, TF over GST control)"
same,binding signal,[18],"1.14 fold enrichment (6-mer frequency, TF over GST control)"
